Screens (PubChem)
Rv3671c protease: Rv3671c (M. tuberculosis) protease inhibition. P9WHR9. inhibition, % at 5.96 µM. 0.048% of 320,000 active; in the data active = inhibition above about 38%;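 also: extracellular domain of Rv3671c used as enzyme; 0% = enzyme with DMSO and 100% = no enzyme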
FadD28 FP inh: inhibitors of Mycobacterium tuberculosis FadD28 bisubstrate binding. FadD28 bisubstrate probe binding, fluorescence polarization. inhibition, % at 12.5 µM. 0.22% of 360,000 active. AID 588549; in the data active = inhibition above about 8.5%, passing the limit was not always enough; inconclusive = no clear call, values can overlap the other calls
Mtb bLac sens: beta-lactam sensitization of Mtb H37Rv; M. tuberculosis H37Rv growth with meropenem, percent inhibition; inhibition, % at 25 µM; 0.27% of 330,000 active; AID 434955; call rule not given here;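 also: growth measured after seven days incubation then overnight dye step; 0% = bacteria only wells and 100% = bacteria with antibiotic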
FBA Mtb inh: Mtb fructose-bisphosphate aldolase inhibition; purified M. tuberculosis FBA, fluorescence read-out; 2.3% of 360,000 active; inhibition, % at 1 µM;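 also: 0% = vehicle and 100% = reference inhibitor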
Target sequence (P9WQA3 whole entry, looked up): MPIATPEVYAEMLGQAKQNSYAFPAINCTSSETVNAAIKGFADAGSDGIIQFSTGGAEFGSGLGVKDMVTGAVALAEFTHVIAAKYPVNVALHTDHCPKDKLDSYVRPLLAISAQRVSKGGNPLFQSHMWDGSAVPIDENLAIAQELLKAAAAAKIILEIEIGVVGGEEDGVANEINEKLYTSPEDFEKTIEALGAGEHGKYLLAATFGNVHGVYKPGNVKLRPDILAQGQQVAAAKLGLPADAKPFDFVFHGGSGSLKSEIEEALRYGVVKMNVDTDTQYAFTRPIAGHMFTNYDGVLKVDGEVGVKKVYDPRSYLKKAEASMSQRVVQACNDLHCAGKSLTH
GDH-TPI counter-1: GDH-TPI coupled enzyme inhibition counter-screen. GDH-TPI coupled enzyme counterscreen, NADH absorbance. inhibition, % at 4.8 µM. 1.2% of 360,000 active; in the data active = inhibition above about 30%;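 also: 0% = DMSO wells and 100% = wells lacking the enzyme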
UGM FP inh: Mtb UDP-galactopyranose mutase inhibition; P9WIQ1; purified UGM, fluorescence polarization probe displacement; inhibition, % at 10 µM; 0.06% of 320,000 active; AID 504406; in the data active = inhibition above about 10%, passing the limit was not always enough; inconclusive = no clear call, values can overlap the other calls
Mtb FBA inh conf: confirmation of M. tuberculosis fructose-bisphosphate aldolase inhibitors | shares compounds with FBA Mtb inh | purified M. tuberculosis FBA, fluorescence read-out | inhibition, % at 1 µM | 78% of 5,600 active | AID 651616;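 also: 0% = vehicle wells and 100% = reference inhibitor wells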
GDH-TPI counter-2: inhibits GDH-TPI coupling enzymes, flagging Mtb FBA hits. 81% of 5,600 active. shares compounds with FBA Mtb inh. GDH-TPI coupled enzyme counterscreen, fluorescence. inhibition, % at 1 µM; in the data active = inhibition above about 10%
* marks the source's active call; other numbers are inactive results; ? = inconclusive; nt = no result given; + = active, no number. This is a sample that favours compounds with a hit; in the whole collection about 3.7% have one here. Rule as the data show it, unless noted: active = inhibition above about 27%; inactive = the rest.

SMILES	Rv3671c protease	FadD28 FP inh	Mtb bLac sens	FBA Mtb inh	GDH-TPI counter-1	UGM FP inh	Mtb FBA inh conf	GDH-TPI counter-2
CC1(C(=O)OCC(=O)Nc2cc(S(=O)(=O)N3CCOCC3)ccc2Cl)CC1(Cl)Cl (stereo not drawn)	nt	-4	nt	1	5	nt	nt	nt
CC(=O)Nc1cc2c(ccc3ccccc32)oc1=O	-6	1	-8	105*	11	-1	69*	63*
CC(C)(C)NC(=O)C(c1ccc(O)cc1)N(Cc1ccc2c(c1)OCO2)C(=O)CCl (stereo not drawn)	nt	0	nt	-1	8	nt	nt	nt
O=c1c(-c2ccc(O)cc2)coc2cc(O)ccc12	-2	-2	1	24	15	2	nt	nt
COc1cc(/C=C2/NC(=O)NC2=O)ccc1OCC(=O)Nc1ccc(F)cc1	-15	-4	4	-1	15	-2	nt	nt
N=c1c(C(=O)NCc2ccco2)cc2c(=O)n3ccccc3nc2n1Cc1ccc(Cl)cc1	7	-4	18	44*	13	-1	113*	87*
OC[C@@H]1CN(Cc2ccccc2)C[C@H](n2cnc3c(N4CCOCC4)ncnc32)O1	nt	-1	nt	0	6	nt	nt	nt
CC1CCCCN1Cc1c(O)ccc2c(=O)c(-c3ccc(Cl)cc3Cl)coc12 (stereo not drawn)	-4	0	-8	62*	18	2	+	+
COc1ccc(C(=O)NCCn2cc(SCC(=O)NCC3CCCO3)c3ccccc32)cc1OC (stereo not drawn)	-8	-1	6	3	-2	1	nt	nt
Cn1c(=O)c2cc(NC(=O)NCc3ccc(F)cc3)ccc2n1Cc1cccc(C(F)(F)F)c1	nt	-1	nt	98*	6	nt	152*	139*
Clc1ccc(CNc2cnccn2)cc1	0	-1	-4	71*	7	-2	125*	92*
CC(/C=N/Nc1nc(N2CCCCC2)nc(N2CCCCC2)n1)=C\c1ccccc1	5	1	90	3	0	1	nt	nt
C=CCNC(=O)c1c(N)n(-c2ccc3c(c2)OCO3)c2nc3ccccc3nc12	-3	-1	-1	0	15	-1	nt	nt
Nc1cc2nn(-c3ccccc3)nc2cc1Cl	nt	-1	nt	36*	8	nt	109*	88*
CNc1ccccc1C(=O)OCC(=O)N(CCOC)c1c(N)n(CC(C)C)c(=O)[nH]c1=O	6	0	-5	92*	10	2	+	+
COCC(=O)N1CCC(c2nc3ccccc3[nH]2)CC1	nt	-1	nt	1	-1	nt	nt	nt
Cc1ccc(C2NC(=O)c3ccccc3N2)c(C)c1 (stereo not drawn)	nt	-2	nt	62*	6	nt	80*	61*
O=C(NCCCN1CCOCC1)c1cc(-c2ccc(Cl)s2)nc2ccccc12	-8	-1	-8	64*	14	1	172*	145*
CCN(c1ccccc1)S(=O)(=O)c1ccc(OC)c(NC(=O)c2ccco2)c1	nt	-2	nt	-2	4	nt	nt	nt
Nc1ccc(Nc2ccccc2)c(S(=O)(=O)O)c1	5	81*	-7	90*	13	-2	84*	70*
CCCCCC(=O)Nc1cc(N(C)C)nc2ccccc12	-6	-3	-14	23	13	-2	nt	nt
Cn1c(=O)c2nc(-c3ccccc3)oc2c2ccccc21	-3	-3	52	99*	9	-2	91*	60*
COc1ccc2nc3oc(C(=O)NCc4cccs4)cc3cc2c1	-5	-1	1	32*	24	4	2	-4
CC1=CC2=NC(=O)CC(C)(C(=O)N(CC(=O)NC3CCCC3)c3ccccc3F)N2C=C1 (stereo not drawn)	-1	-5	-2	47*	-8	1	45*	37*
Cc1[nH]n(-c2ccccc2)c(=O)c1C=Nc1cnc2ccccc2c1	-19	-2	99	34*	20	0	13	0
SMILES	Rv3671c protease	FadD28 FP inh	Mtb bLac sens	FBA Mtb inh	GDH-TPI counter-1	UGM FP inh	Mtb FBA inh conf	GDH-TPI counter-2
O=C(NCCCN1CCOCC1)c1ccc2c(c1)N(Cc1ccc(F)cc1)CCS2	-10	1	-16	94*	11	-3	178*	134*
Cc1nn(-c2ccccn2)c2c1-c1nc(N)ncc1CC2	1	-3	2	30*	4	-1	9	-1
COc1ccc(-c2cc(C(=O)N3CCN(c4ncccn4)CC3)c3ccccc3n2)cc1	-1	-2	58	31*	17	3	149*	123*
O=C(COC(=O)c1ccc2c(c1)OCCO2)NCc1ccc(Cl)cc1	nt	-3	nt	-2	6	nt	nt	nt
COc1ccccc1Oc1c(C)oc2cc(OC(=O)c3ccco3)ccc2c1=O	-4	-1	-2	55*	14	2	119*	111*
CC1(c2ccc([N+](=O)[O-])cc2)Nc2ccccc2S1 (stereo not drawn)	-1	0	7	0	5	1	nt	nt
COc1ccc(C(=O)COC(=O)C2COc3ccccc3O2)c(OC)c1 (stereo not drawn)	nt	-4	nt	-2	-7	nt	nt	nt
CCOC(=O)c1cn(Cc2ccc(Cl)cc2Cl)c2cc(C)nn2c1=O	1	-1	-17	29*	4	-1	72*	59*
Cc1cc(NC(=O)c2ccccc2NS(=O)(=O)c2c(C)c(C)cc(C)c2C)no1	3	0	4	18	16	1	nt	nt
O=C(Nc1c2ccccc2nc2ccccc12)C(Cl)(Cl)Cl	-13	0	29	90*	8	-1	14	3
COc1ccc(-c2c(C)oc3c(CN4CCCCC4C)c(O)ccc3c2=O)cc1OC (stereo not drawn)	6	0	0	42*	34*	1	-2	-6
CN(C(=O)COC(=O)CNC(=O)c1sc2ccccc2c1Cl)C1CCS(=O)(=O)C1 (stereo not drawn)	10	1	-2	2	-10	-5	nt	nt
COc1ccc(/C=C/C(=O)N2CCN(c3ccccn3)CC2)cc1	nt	nt	5	-1	12	1	nt	nt
CN1OC[C@@H]2C(=O)N3CCc4c([nH]c5ccccc45)[C@@H]3C[C@@H]21	nt	0	nt	38*	-8	nt	+	192*
Cc1c(OCC(=O)N2C[C@H]3C[C@@H](C2)c2cccc(=O)n2C3)ccc2c3c(c(=O)oc12)CCC3	1	1	-4	9	21	1	nt	nt
CC(=C/c1ccccc1)/C=N/NC(=O)c1cccs1	-7	-7	8	-3	29	1	nt	nt
